# Screening results from PubChem BioAssay.
# The list is not random: actives were taken first. Their share in the collection is about 2%.
# STK33 kin inh: blocks human STK33 kinase activity | Q9BYT3 | ADP-Glo luminescence, MBP substrate | inhibition, % at 12.5 µM | 27,000 tested, 0.44% active | AID 2322; in the data active = inhibition above about 20%
# p53 PUMA act: re-activators of the mutant p53 pathway; SW480 PUMA-promoter luciferase, p53 mutant reactivation; activation, % at 9.98 µM; 28,000 tested, 1.5% active; in the data active = activation above about 52%
# ID4 SMM: binders of human ID4 protein; calls only; 31,000 tested, 1.2% active; small molecule microarray, Flag-ID4 binding, fluorescence F/B; call rule not given here;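 also: a binder raises fluorescence above local background on the spot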
# Target sequence (P47928 whole entry, looked up): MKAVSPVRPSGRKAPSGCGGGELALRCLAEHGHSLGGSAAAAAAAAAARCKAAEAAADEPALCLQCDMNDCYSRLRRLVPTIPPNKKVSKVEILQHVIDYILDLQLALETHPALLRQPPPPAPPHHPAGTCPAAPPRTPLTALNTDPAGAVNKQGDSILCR
# * marks the source's active call; other numbers are inactive results; i = inactive; x = no result shown; + = active, no number.
SMILES,STK33 kin inh,p53 PUMA act,ID4 SMM
COCCOC(=O)N1C(=O)[C@@]2(c3cc(C#Cc4ccc(OC)cc4)ccc31)[C@H](c1ccccc1OCCO)N1[C@H](c3ccccc3)[C@H](c3ccccc3)OC(=O)[C@H]1[C@@H]2C(N)=O,1,x,x
Cn1c(=O)c2c(nc(NCCO)n2CCc2ccccc2)n(C)c1=O,0,7,i
C[C@H]1CCCCO[C@@H](CN(C)Cc2ccc(C(=O)O)cc2)[C@@H](C)CN([C@@H](C)CO)C(=O)c2cc(NS(=O)(=O)c3ccccc3)ccc2O1,x,15,+
C[C@H](CO)N1C[C@H](C)[C@@H](CN(C)Cc2ccc3c(c2)OCO3)Oc2cc(-c3cccc(C(=O)N(C)C)c3)ccc2S1(=O)=O,x,-35,x
C[C@H](CO)N1C[C@H](C)[C@@H](CN(C)C(=O)Nc2ccccc2)Oc2ccc(NC(=O)Cc3ccccc3)cc2CC1=O,x,5,i
O=C(CN1C(=O)c2cccc3cccc1c23)Nc1ccccc1C(=O)N1CCCC1,0,-9,i
CC(=O)NCCc1nc2cc(NC(=O)Nc3ccccc3)ccc2n1C,3,3,i
O=C(CSc1nc2ccccc2c(=O)n1-c1ccccc1)Nc1ccc(F)c(Cl)c1,-2,-1,i
COc1ccc(S(=O)(=O)N2CCN(Cc3ccc(OCCO)cc3)CC2)cc1,-1,x,+
Cc1cc(C)c2oc(-c3cccc(NC(=O)COc4ccc(Cl)cc4)c3C)nc2c1,3,-14,i
COc1ccc2oc3ccccc3c(=O)c2c1,61*,x,x
C[C@@H]1CCCCO[C@H](CN(C)C(=O)CCCN(C)C)[C@@H](C)CN([C@H](C)CO)C(=O)c2cc(NS(=O)(=O)c3ccccc3)ccc2O1,-4,5,i
O=C(CSc1ccccc1C(=O)O)Nc1ccnc2ccccc12,3,27,i
Cc1ccc(-c2noc(CN(C(=O)c3ccccc3-c3ccccc3)C(C)C)n2)cc1,0,-22,i
O=C1NCC(=O)N2[C@@H]1C[C@@H](C(=O)NCc1ccc(F)cc1)[C@H]2c1cccc(OCCO)c1,-3,x,+
C[C@H]1CN([C@@H](C)CO)C(=O)c2cc(C3=CCCCC3)cnc2O[C@@H]1CN(C)Cc1ccccc1,x,x,i
COc1cccc2cc(C(=O)N3CCN(CCN4C(=O)c5cccc6cccc(c56)C4=O)CC3)c(=O)oc12,-1,21,i
CCc1ccc(OCC(=O)Nc2ccccc2C#N)cc1,1,64*,i
Cc1ccc(NC(=O)CSc2ncccn2)cc1C,1,2,i
O=C(O)CCc1ccc(-c2ccc(Cl)cc2)n1-c1ccc(C(=O)O)cc1,4,9,i
O=C(c1cc2cc(Br)ccc2oc1=O)N1CCN(CCN2C(=O)c3cccc4cccc(c34)C2=O)CC1,8,65*,i
COC(=O)COc1c(Br)cc(C2C3=C(CCCC3=O)NC3=C2C(=O)CCC3)cc1OC,4,16,i
CO[C@@H]1C=C[C@@]23c4cc5c(cc4CN(CC2O)[C@H]3C1)OCO5 (some centres not stated),-8,x,i
O=S1(=O)NC(=NCCOCc2ccc(Cl)cc2)c2ccccc21,3,-3,i
COc1ccc(C#Cc2ccc3c(c2)[C@]2(C(=O)N3)[C@H](C(=O)N3CCN(c4ncccn4)CC3)[C@H]3C(=O)O[C@H](c4ccccc4)[C@H](c4ccccc4)N3[C@@H]2c2ccccc2OCCO)cc1,8,x,x
SMILES,STK33 kin inh,p53 PUMA act,ID4 SMM
O=C(CSc1nnc(Nc2ccccc2)n1-c1ccccc1)Nc1ccccc1Cl,-3,-17,i
Cc1ccc([N+](=O)[O-])cc1S(=O)(=O)NCc1cccnc1,3,-7,i
O=C1CC(c2ccc(O)c(O)c2)Oc2cc(O)cc(O)c21 (configuration not stated),x,17,i
O=C(CSc1n[nH]c(-c2ccco2)n1)N1c2ccccc2Sc2ccccc21,-2,3,i
O=C(Nc1ccccc1)N[C@H](Cc1ccccc1)Cn1cc(CN2C(=O)COC[C@H]2c2ccccc2)nn1,x,x,+
c1ccc(-c2nn3c(C4COc5ccccc5O4)nnc3s2)cc1 (configuration not stated),-2,59*,i
O=C(COc1cccc2ccccc12)Nc1cc([N+](=O)[O-])ccc1O,-2,67*,i
COc1ccc(CN(C)C[C@@H]2Oc3ccc(NC(=O)Cc4cn(C)c5ccccc45)cc3CC(=O)N([C@@H](C)CO)C[C@H]2C)cc1,x,-10,+
Brc1ccc(-c2cnc3ccccc3n2)s1,x,74*,i
COc1cc(NC(=O)COc2ccc(Br)cc2)ccc1NC(=O)c1ccco1,6,-14,i
O=C(c1cccs1)n1nc(-c2ccc(Cl)cc2)nc1NCc1ccco1,-2,102*,i
COC(=O)c1cccc(NC(=O)CN(c2ccc(F)c(Cl)c2)S(C)(=O)=O)c1C,-1,6,i
C[C@@H]1CCCCO[C@H](CN(C)C(=O)c2ccccc2)[C@@H](C)CN([C@@H](C)CO)C(=O)c2cc(NS(C)(=O)=O)ccc2O1,x,-9,i
CCOc1ccc(NC(=O)C2CC=CCC2C(=O)O)cc1 (configuration not stated),5,2,i
COc1ccc2c(=O)cc(-c3ccccc3)oc2c1,8,81*,x
Cc1ccc(S(=O)(=O)NC2(C(F)(F)F)C(=O)N(CC3CCCO3)C3=C2C(=O)CC(C)(C)C3)cc1 (configuration not stated),0,8,i
COc1cc(-c2nc3sc4c(c3c(=O)[nH]2)CCCC4)cc(Br)c1OCC(=O)O,5,-5,+
CC(=O)c1ccc(NC(=O)CSc2nc(C)cc(C)c2C#N)cc1,-2,140*,i
COc1ccccc1CC(=O)Nc1ccc(-c2noc(-c3ccc(Cl)cc3)n2)cc1,-2,7,i
N#Cc1c(SC2CCCC2)nsc1SC1CCCC1,0,x,x
COc1ccc(CN(C)C[C@@H]2Oc3ccc(NC(=O)Nc4ccc5c(c4)OCO5)cc3CC(=O)N([C@@H](C)CO)C[C@H]2C)cc1,x,-1,+
COc1ccc(S(=O)(=O)N(C)CC(=O)Nc2cccc(C(F)(F)F)c2)cc1,5,-2,i
O=C(COc1ccc(I)cc1)Nc1cccc(-c2nnc(-c3ccco3)o2)c1,8,79*,i
Cc1ccccc1OCC(=O)Nc1cccc(C(=O)O)c1,5,-93,i
O=C1c2ccccc2C(=O)N1[C@H]1CCN(Cc2ccc(OCCO)cc2)C1,0,x,x
SMILES,STK33 kin inh,p53 PUMA act,ID4 SMM
Cc1ccc(-c2nnc(SCC(=O)Nc3c(Cl)cc(Cl)cc3Cl)n2C)cc1,-1,0,i
C=C(C)[C@H]1C[C@@]2(C)C(=CC1=O)CC[C@@H](O)[C@@H]2C,0,-11,i
CNC[C@H]1Oc2ccc(NC(=O)Nc3ccc4c(c3)OCO4)cc2C(=O)N([C@@H](C)CO)C[C@H]1C,x,-3,+
O=C(CCC1COc2ccccc2O1)Nc1ncc(C(F)(F)F)cc1Cl (configuration not stated),-4,0,i
CCCn1cnc2cc(NCc3ccccn3)ccc21,2,78*,i
CC(=O)Nc1ccccc1NC(=O)COc1ccc(Cl)c(C)c1,-3,6,i
C[C@H]1CN([C@@H](C)CO)S(=O)(=O)c2ccc(-c3cccc(C(=O)N(C)C)c3)cc2O[C@@H]1CN(C)Cc1ccc2c(c1)OCO2,x,-43,+
COc1ccc(-c2nnc(SCC(=O)Nc3c(F)cc(F)cc3Br)n2C)cc1,3,-7,i
OC(c1ccccc1)c1nc2ccccc2n1CCOc1ccccc1 (configuration not stated),-1,2,i
